These results are taken from ChEMBL document CHEMBL3433997, “St. Jude Leishmania screening dataset” (2016).

Solute carrier family 2, facilitated glucose transporter member 1 (Homo sapiens), sequence (P11166 whole entry): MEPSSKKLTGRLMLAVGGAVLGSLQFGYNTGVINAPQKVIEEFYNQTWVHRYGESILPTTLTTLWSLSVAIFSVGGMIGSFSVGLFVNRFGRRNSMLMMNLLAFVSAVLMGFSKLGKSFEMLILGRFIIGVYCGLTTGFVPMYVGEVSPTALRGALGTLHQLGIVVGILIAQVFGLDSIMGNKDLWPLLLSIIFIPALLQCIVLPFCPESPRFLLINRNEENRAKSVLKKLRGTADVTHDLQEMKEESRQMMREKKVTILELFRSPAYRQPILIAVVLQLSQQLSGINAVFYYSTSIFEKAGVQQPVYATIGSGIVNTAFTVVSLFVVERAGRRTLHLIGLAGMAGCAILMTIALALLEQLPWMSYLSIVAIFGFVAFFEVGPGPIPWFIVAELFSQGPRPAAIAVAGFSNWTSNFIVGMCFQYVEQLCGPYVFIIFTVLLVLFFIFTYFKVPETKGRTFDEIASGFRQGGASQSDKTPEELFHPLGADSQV

The first assay concerns the target Solute carrier family 2, facilitated glucose transporter member 1 (Homo sapiens) (UniProt P11166). In words: ST_JUDE_LEISH: Cytotoxicity at 2uM final concentration against transgenic Leishmania Mexicana promastigotes LmGLUT1 that are glucose transport deficient and complemented with the human glucose transporter GLUT1. Activity is measured by DNA content using SYBR green in vitro. The assay is classed as functional.
On to `O=C(/C=C/c1ccc(C(F)(F)F)cc1)NCCCCCN1CCC(c2c[nH]c3ccccc23)CC1`, for which the inhibition was -1.24%.
Still for that read-out and setting: the result for `O=C(COc1cnc2ccccc2n1)Nc1ccccc1Sc1ccc(Cl)cc1` reads 4.91%; that for `CO/C(=C\C=C\c1cc2cc(Cl)c(Cl)cc2[nH]1)C(=O)NCCCN1CCN(c2cccc(O)c2)CC1`, 10.4%; that for `Cc1ccc(CNC(=O)c2cc3c(=O)n4ccccc4nc3n(CCCN3CCOCC3)c2=N)cc1`, 8.03%.
Still for that read-out and setting: the result for `COc1cc(-c2ccc3c(-c4ccc(C(=O)N5CCN(C)CC5)cc4)n[nH]c3n2)cc(OC)c1OC` reads 0.99%; that for `Fc1ccc2[nH]c(-c3ccc(-c4ccc(CN5CCCCC5)cc4)s3)nc2c1`, 5.07%.
Same read-out and setting: the result for `c1csc(-c2ccc3c(c2)CC(NCc2c[nH]c4cnccc24)C3)c1` (stereo unspecified) reads 4.86%.
In the case of `COc1ccccc1N1CCN(CCCCNC(=O)c2ccc(NC(=O)c3ccc4ccccc4c3)cc2)CC1`, the inhibition was 0.49%.
Still for that read-out and setting: to `COCCN1CCC(N(Cc2ccc(-c3ccc(OC(F)(F)F)cc3)cc2)C(=O)Cn2c(CCc3cccc(F)c3F)cc(=O)c3ccccc32)CC1` belongs 4.31%; to `Cc1cccc2nc(-c3ccc(-c4cccc(CNCc5ccc(S(C)(=O)=O)cc5)c4)s3)[nH]c12`, 12.5%; to `CCN(CCNS(C)(=O)=O)c1ccc(N)c(C)c1`, 1.65%.
Still for that read-out and setting: the result for `Cc1cccc2nc(-c3ccc(-c4ccc(CN5CCCC(O)C5)cc4)cc3)[nH]c12` (stereo unspecified) reads 25.8%; that for `O=C(Nc1cccc([N+](=O)[O-])c1)Nc1ccc(Cl)c(C(F)(F)F)c1`, -1.69%.
`COc1ccc(CCNCCCCCCNCCc2ccc(Cl)c3ccccc23)cc1OC`: the inhibition was 0.11%.
On the same count and under the same terms, the result for `Cc1cc(NC(=O)Nc2cccc(Cl)c2Cl)c2ccccc2n1` reads 6.15%; that for `Nc1ccc(-c2nc3cc(Oc4ccc5[nH]c(-c6ccc(N)cc6)nc5c4)ccc3[nH]2)cc1`, -3.07%.
The same measure, in the same setting: to `c1ccc(-c2csc(Nc3nc4cc5c(cc4s3)OCO5)n2)nc1` belongs 0.62%; to `Cc1cccc2nc(-c3cccc(-c4cccc(NC(=O)C(C)CN(C)C)c4)c3)[nH]c12` (stereo unspecified), 1.51%.
As to `Cc1cccc2nc(-c3ccc(-c4ccc(CNC(C)C)cc4)cc3)[nH]c12`, the inhibition worked out at 21.6%.
Same read-out and setting: to `Cc1ccc(F)cc1-c1cc(N2CCCN(C(=O)c3ccc(Br)o3)CC2)ncn1` belongs 0.81%.
On to `O=C(Nc1cccc(-c2cccc(-c3nc4ccccc4[nH]3)c2)c1)c1ccncc1`, for which the inhibition was determined as 4.03%.
The same measure, in the same setting: to `CC1CN(CC(O)Cn2c3ccc(Br)cc3c3cc(Br)ccc32)CC(C)O1` (stereo unspecified) belongs 2.95%.
For `Cc1ccc(C)c(NC(=O)NC2CCN(c3ccnc(Nc4ccc(F)cc4)n3)C2)c1` (stereo unspecified), the inhibition is -2.45%.
For the molecule `Cc1ccc(Cn2nc(N3CCNCC3)ccc2=O)cc1NC(=O)Nc1ccc(-c2ccccc2)cc1`, the inhibition was 1.5%.
As to `N=C(N)NN=Cc1cc2ccccc2c2ccccc12`, the inhibition came out at 8.49%.
Same read-out and setting: to `COc1cc2nc(N3CCC(CNC(=O)c4ccc(-c5ccc(C(F)(F)F)cc5)cc4)CC3)nc(N)c2cc1OC` belongs 2.82%.

Another assay has as its target Hexose transporter 1 (Plasmodium falciparum) (UniProt O97467). The experiment in a line: ST_JUDE_LEISH: Cytotoxicity at 2uM final concentration against transgenic Leishmania Mexicana promastigotes LmPfHT that are glucose transport deficient and complemented with the Plasmodium falciparum hexose transporter. Activity is measured by DNA content using SYBR green in vitro. It is filed as functional.
Consider `COc1ccccc1CCNc1nc(C)cc(N[C@@H](CC(C)C)C(=O)NCc2cccc(F)c2)n1`, for which the inhibition was 8.52%.
Same read-out and setting: to `CCN(C(=O)c1ccc(NC(=O)c2cccs2)cc1)c1nc2c(C)cccc2s1` belongs 4.28%; to `COCCN1CCN(Cc2ccc(-c3ccc(-c4nc5cccc(C)c5[nH]4)s3)cc2)CC1`, 6.85%; to `O=C(OCc1ccccc1)N1CCc2c([nH]c3ccccc23)C1CCC(F)(F)F` (stereo unspecified), 2.6%.
Still for that read-out and setting: the result for `COc1cc(C=C(C2=NC(=O)CS2)c2nc3cccnc3n2C)ccc1O` reads 5.56%.
Still for that read-out and setting: the result for `COc1cccc(CNC(=O)c2ccnc(-c3ccc(CNCCOc4ccccc4)cc3)c2)c1` reads 1.69%; that for `COc1ccc2nc3cc(Cl)ccc3c(Nc3ccc(Oc4ccc(Nc5c6ccc(Cl)cc6nc6ccc(OC)cc56)cc4)cc3)c2c1`, 1.19%.
For `O=C(Nc1ccc2c(ccn2C2CCCN(Cc3cc(F)cc(F)c3F)CC2)c1)c1ccco1` (stereo unspecified), the inhibition was -3.49%.
Same read-out and setting: to `COc1ccc(N2CCN(CCCCNC(=O)c3ccc(NC(=O)c4cc(C(F)(F)F)cc(C(F)(F)F)c4)cc3)CC2)cc1OC` belongs 2.48%; to `COc1cc2nc(N3CCC(CNC(=O)c4ccc(-c5ccc(Cl)cc5)cc4)CC3)nc(N)c2cc1OC`, 8.03%; to `O=C(C=Cc1ccc(C(=O)Nc2ccc(C3=NCCN3)cc2)cc1)Nc1ccc(C2=NCCN2)cc1`, 5.38%.
The same measure, in the same setting: to `COC(=O)C1=C(C)NC2=C(C(=O)CC(c3ccc(OC)c(OC)c3)C2)C1c1cccc(O)c1` (stereo unspecified) belongs 3.84%; to `CCOC(=O)c1cnc2c(OC)cc(OC)c(Cl)c2c1Nc1cccc(C)c1`, 8.66%; to `COc1c(C2CCN(CCCCNC(=O)c3cc(-c4ccc(Cl)cc4)oc3C)CC2)ccc2c1CCCC2`, 9.78%.
Still for that read-out and setting: the result for `O=C(/C=C/c1ccc(C(F)(F)F)cc1)NCCCCCN1CCC(c2c[nH]c3ccccc23)CC1` reads -1.37%; that for `O=C(COc1cnc2ccccc2n1)Nc1ccccc1Sc1ccc(Cl)cc1`, 3.31%; that for `CO/C(=C\C=C\c1cc2cc(Cl)c(Cl)cc2[nH]1)C(=O)NCCCN1CCN(c2cccc(O)c2)CC1`, 11.7%.
`Cc1ccc(CNC(=O)c2cc3c(=O)n4ccccc4nc3n(CCCN3CCOCC3)c2=N)cc1`: the inhibition is 6.83%.
Same read-out and setting: to `COc1cc(-c2ccc3c(-c4ccc(C(=O)N5CCN(C)CC5)cc4)n[nH]c3n2)cc(OC)c1OC` belongs 1.78%; to `Fc1ccc2[nH]c(-c3ccc(-c4ccc(CN5CCCCC5)cc4)s3)nc2c1`, 4.14%.
Still for that read-out and setting: the result for `c1csc(-c2ccc3c(c2)CC(NCc2c[nH]c4cnccc24)C3)c1` (stereo unspecified) reads 5.34%; that for `COc1ccccc1N1CCN(CCCCNC(=O)c2ccc(NC(=O)c3ccc4ccccc4c3)cc2)CC1`, 1.01%; that for `COCCN1CCC(N(Cc2ccc(-c3ccc(OC(F)(F)F)cc3)cc2)C(=O)Cn2c(CCc3cccc(F)c3F)cc(=O)c3ccccc32)CC1`, 4.88%.
Still for that read-out and setting: the result for `Cc1cccc2nc(-c3ccc(-c4cccc(CNCc5ccc(S(C)(=O)=O)cc5)c4)s3)[nH]c12` reads 9.13%; that for `CCN(CCNS(C)(=O)=O)c1ccc(N)c(C)c1`, 1.06%; that for `Cc1cccc2nc(-c3ccc(-c4ccc(CN5CCCC(O)C5)cc4)cc3)[nH]c12` (stereo unspecified), 30.8%.
On to `O=C(Nc1cccc([N+](=O)[O-])c1)Nc1ccc(Cl)c(C(F)(F)F)c1`, for which the inhibition stood at 1.56%.
Same read-out and setting: to `COc1ccc(CCNCCCCCCNCCc2ccc(Cl)c3ccccc23)cc1OC` belongs 0.21%.
Still for that read-out and setting: the result for `Cc1cc(NC(=O)Nc2cccc(Cl)c2Cl)c2ccccc2n1` reads 6.44%; that for `Nc1ccc(-c2nc3cc(Oc4ccc5[nH]c(-c6ccc(N)cc6)nc5c4)ccc3[nH]2)cc1`, 0.6%.
Still for that read-out and setting: the result for `c1ccc(-c2csc(Nc3nc4cc5c(cc4s3)OCO5)n2)nc1` reads 0.83%; that for `Cc1cccc2nc(-c3cccc(-c4cccc(NC(=O)C(C)CN(C)C)c4)c3)[nH]c12` (stereo unspecified), 1.39%; that for `Cc1cccc2nc(-c3ccc(-c4ccc(CNC(C)C)cc4)cc3)[nH]c12`, 25.1%.
Turning to `Cc1ccc(F)cc1-c1cc(N2CCCN(C(=O)c3ccc(Br)o3)CC2)ncn1`, the inhibition worked out at 0.93%.
On the same count and under the same terms, the result for `O=C(Nc1cccc(-c2cccc(-c3nc4ccccc4[nH]3)c2)c1)c1ccncc1` reads 4.7%.
For `CC1CN(CC(O)Cn2c3ccc(Br)cc3c3cc(Br)ccc32)CC(C)O1` (stereo unspecified), the inhibition amounted to 2.45%.
The same measure, in the same setting: to `Cc1ccc(C)c(NC(=O)NC2CCN(c3ccnc(Nc4ccc(F)cc4)n3)C2)c1` (stereo unspecified) belongs -0.78%; to `Cc1ccc(Cn2nc(N3CCNCC3)ccc2=O)cc1NC(=O)Nc1ccc(-c2ccccc2)cc1`, 2.27%; to `N=C(N)NN=Cc1cc2ccccc2c2ccccc12`, 9.7%.
Still for that read-out and setting: to `COc1cc2nc(N3CCC(CNC(=O)c4ccc(-c5ccc(C(F)(F)F)cc5)cc4)CC3)nc(N)c2cc1OC` belongs 2.34%.
